# Data published in PubChem BioAssay (NCI).
# About 83,000 compounds went through this panel and 20% of them were active in at least one assay; those are over-represented in the sample as a whole.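 Testing used 96-well plates and a 48-hour single-concentration exposure. Example: -40 means 40% of the starting cells died.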 Unmarked numbers belong to inactive results. Activity calls are given as the source filed them.
# Test system: MOLT-4 leukemia
# Test: NCI-60 one-dose screen, 48 h (100 = growth as untreated, 0 = no growth, -100 = all killed)
# Conditions: 10 µM unless noted
# Procedure: Growth inhibition of the MOLT-4 human tumor cell line is measured as a screen for anti-cancer activity. Cells are grown in 96 well plates and exposed to the test compound for 48 hours. Compounds are tested at a single concentration, which is 10^-5 M for most compounds. The reported endpoint is percent growth (GI% or GIPRCNT), where numbers from 0 - 100% represent growth inhibition, and numbers from -100% - 0 represent cell death. For example, a value of 40 represents 60% growth inhibition. A value of 0 means no net growth occurred over the course of the experiment. A value of -40 indicates 40% of cells at the beginning of the experiment died by the end of the experiment. A value of -100 means all cells are dead at the end of the experiment.
# NCI-60 Human Tumor Cell Lines Screen was performed using the standard one-dose NCI protocol, which is described in more detail at https://dtp.cancer.gov/discovery_development/nci-60/default.htm.
# Compounds with GIPRCNT values below 10 were considered active. Activity score was based on GIPRCNT using the following formula: […]
# Score is 0 for GIPRCNT values of 100 or above, 50 for GIPRCNT values of 0, and 100 for GIPRCNT values of -100.
row,SMILES,growth
1,COc1ccc(C2CC(c3cccc(OCCCCOc4cccc(C5=NN(C(C)=O)C(c6ccc(OC)cc6)C5)c4)c3)=NN2C(C)=O)cc1 (stereo not given),57.4%
2,CN1CCN(Cc2ccc(NC(=O)c3cncc(C#Cc4cnc5ccc(NCCO)nn45)c3)cc2C(F)(F)F)CC1,3.21% (active)
3,COc1ccc(/C=N/N=C(/c2ccccc2)c2ccc3nc(-c4ccc(Cl)cc4)[nH]c3c2)cc1,53.2%
4,Clc1cccc(/C=N/Nc2nc(N/N=C/c3cccc(Cl)c3)nc(N3CCOCC3)n2)c1,6.04% (active)
5,COc1ccc2c(c1)c(-c1nnc(N)nc1-c1c[nH]c3ccc(F)cc13)cn2C,26.2%
6,COc1ccc([C@@H]2C(=O)N(c3cc(OC)c(OC)c(OC)c3)[C@H]2c2ccc(OC)c(O)c2)cc1,16%
7,CC1(C)CC[C@]2(C(=O)NCCCCCCN(CCCN)CCCN)CC[C@]3(C)C(=CC[C@@H]4[C@@]5(C)CC[C@H](O)C(C)(C)[C@@H]5CC[C@]43C)[C@@H]2C1,102%
8,C#Cc1nc(/C=C/CCCCCCC(=O)NO)cs1,-14% (active)
9,C#C[C@]1(O)CC[C@H]2[C@@H]3CC=C4c5sc(Nc6cc(Cl)ccc6OC)nc5CC[C@]4(C)[C@H]3CC[C@@]21C,1.34% (active)
10,N/C(=N\C(N)=N\c1nc2ccccc2s1)c1ccc(Cl)cc1,74%
11,C#CCn1cc(/C=N/Nc2nc(-c3ccc(Br)cc3)cs2)c2ccccc21,101%
12,CCC(=C(c1ccc(OCCN2CCCCCC2)cc1)c1ccc(OCCN2CCCCCC2)cc1)c1ccc(Cl)cc1,4.03% (active)
13,FC(F)(F)c1cc(Br)cc(-c2cc(-c3ccc4c(c3)OCCO4)[nH]n2)c1,22.5%
14,Cc1ccccc1Nc1nc(SC(C)C)nc(-c2ccccc2)c1C#N,90.2%
15,C/C(=N\NC(=O)Nc1ccccc1)c1nnn(-c2ccc([N+](=O)[O-])cc2)c1C,103%
16,Cc1ccc2c(n1)C(=O)C(Cl)=C(Nc1ccc(C(C)C)cc1)C2=O,4.3% (active)
17,C#CCOc1cccc(/C(N)=N/C(N)=N/c2nc3ccccc3s2)c1,71.8%
18,CCc1cc(O)ccc1Nc1cc(-c2ccc(-n3cccn3)cc2)[nH]n1,43.6%
19,CNC(=O)c1cc(-c2ccc(NC(=S)Nc3cccc(C(F)(F)F)c3)cc2)nc2cccnc12,117%
20,C#CCOc1cccc(-c2nc(N)nc(Nc3ccccc3SSc3ccccc3Nc3nc(N)nc(-c4cccc(OCC#C)c4)n3)n2)c1,44%

row,SMILES,growth
1,CC(Nc1ncnc2ccc(-c3cnc(N)nc3)cc12)c1ccccc1 (stereo not given),30.3%
2,O=C(/C=C/c1cccc(Br)c1)c1cccc(OCCCCOc2cccc(C(=O)/C=C/c3cccc(Br)c3)c2)c1,90.4%
3,N#Cc1nc(-c2ccccc2)oc1N1CCC(C2(C(F)(F)F)N=N2)CC1,101%
4,CN1CCN(Cc2ccc(NC(=O)c3cncc(C#Cc4cnc5ccc(OCC6COC6)nn45)c3)cc2C(F)(F)F)CC1,1.49% (active)
5,CCOC(=O)c1ccccc1NC1=C(Cl)C(=O)c2nc(C)ccc2C1=O,84.8%
6,Cc1[nH]c(C(=O)Nc2ccc(S(=O)(=O)N3CCCCC3)cc2OCCOCCOCCOCCOCCOCCOCCOCCOCCOc2cc(S(=O)(=O)N3CCCCC3)ccc2NC(=O)c2[nH]c(C)c3c2CCCCC3=O)c2c1C(=O)CCCC2,11.8%
7,C#C[C@]1(O)CC[C@H]2[C@@H]3CC=C4c5sc(N(C)c6ccccc6)nc5CC[C@]4(C)[C@H]3CC[C@@]21C,31.3%
8,CCN(CC)c1ccc(/C=N/NC(=O)c2ccc(S(N)(=O)=O)cc2)c(O)c1,11.2%
9,CCOP(=O)(OCC)OC[C@]12CC[C@@H](C)[C@H](C)C1C1=CC[C@@H]3[C@@]4(C)CCCNC(C)(C)[C@@H]4CC[C@@]3(C)[C@]1(C)CC2 (stereo not given in full),-69.1% (active)
10,COc1cc(/C=C2/C(=O)Nc3ccc(Cl)cc32)ccc1OCc1ccc(Cl)cc1,76.7%
11,COc1ccc(/C=N\NC(=O)c2cnn(CC(O)c3ccccc3)c2N)cc1OCc1ccc(Cl)cc1 (stereo not given),62.4%
12,CC(C)(C)OC(=O)NCc1ccc(CNc2c([N+](=O)[O-])cnc3ccccc23)cc1,34.4%
13,C#C[C@]1(O)CC[C@H]2[C@@H]3CC=C4c5sc(Nc6ncccc6C)nc5CC[C@]4(C)[C@H]3CC[C@@]21C,-30.3% (active)
14,CCN(CC)CCOc1ccc(C(=C(C)c2ccc(OC)cc2)c2ccc(OCCN(CC)CC)cc2)cc1,1.17% (active)
15,CCCCc1nc2c(N)nc3ccccc3c2n1Cc1ccc(OC)cc1,36.8%
16,Cc1ccc2c(n1)C(=O)C(Cl)=C(Nc1cccc(C(=O)OC(C)(C)C)c1)C2=O,6.09% (active)
17,CC(=O)Nc1nc(C)c(-c2csc(Nc3ccccc3)n2)s1,16.6%
18,Brc1ccc2[nH]cc(-c3nn4cc(-c5nccs5)nc4s3)c2c1,16.5%
19,CC1=Cc2ccccc2OC12C=Cc1ccccc1O2 (stereo not given),99.9%
20,CC(=C(c1ccc(OCCN(C)C)cc1)c1ccc(OCCN(C)C)cc1)c1ccc(Cl)cc1,-49.7% (active)
